# Laboratory results as given in PubChem BioAssay (NCATS).
# A number with no mark means an inactive call. The rule behind the calls is not given here.
# System: HIV-1 nucleocapsid protein NCp7 (binding to TG oligonucleotide)
# Test: HIV Nucleocapsid (AID 346);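 note: potency is for inhibitors that block NC binding and lower polarization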
# Conditions: HIV-1 NC / fluorescein-TGTGTGTG probe, fluorescence polarization
# Summary of the method: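 NCp7 100 nM + fluorescein TG4xF 10 nM; Hepes pH 7.5/250mM NaCl/1uM ZnCl2/0.004% PEG 20000; 1 hr RT; FP, 45 s exposure; oligo-only wells as negative control.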
# Potency is the fitted concentration of half-maximal effect.
row,SMILES,Potency [µM]
1,O=C(c1cccc(F)c1)N1CCC2(CC1)CCN(c1ncccn1)CC2,> 20
2,Cc1cccc(CNc2cc(-c3c(C)noc3C)ncn2)c1,> 20
3,CC(C)NC(=O)N1CCC2(CC1)CCN(C(=O)c1cccc(F)c1)CC2,> 20
4,CN1CCN(c2ncc3nc(-c4cn(C)c5ccccc45)c(=O)n(CCC#N)c3n2)CC1,> 20
5,CCNc1ncc2nc(-c3ccc(F)cc3)c(=O)n(-c3ccc(OC)cc3)c2n1,> 4
6,Cn1c(=O)c(-c2cc(F)cc(F)c2)nc2cnc(Oc3ccccc3)nc21,> 20
7,O=C(Nc1cccc(F)c1)N1CC2(CCN(C(=O)c3cccc(F)c3)CC2)C1,> 20
8,COc1ccc(-n2c(=O)c(-c3cn(C)c4ccccc34)nc3cnc(OC)nc32)cc1,> 20
9,CCNc1ncc2nc(C)c(=O)n(CCc3ccccc3)c2n1,> 20
10,COc1ccc(CNc2ncncc2-c2ccccc2OC)c(OC)c1,> 20
11,FC(F)(F)c1ccccc1-c1ccc2ncnc(NCc3cccs3)c2c1,> 20
12,CCNc1ncc2nc(CCc3ccccc3)c(=O)n(C3CC3)c2n1,> 20
13,COc1ccc2[nH]cc(CCNc3ncncc3-c3ccccc3Cl)c2c1,> 20
14,COc1ccccc1CCn1c(=O)c(-c2ccc(F)c(F)c2)nc2cncnc21,> 20
15,COc1ccc(C(=O)N2CCC3(CC2)CN(c2cccc(-c4ccccc4)c2)C3)cc1,> 20
16,COc1ncc2nc(-c3ccc(F)cc3)c(=O)n(C3CC3)c2n1,> 20
17,COc1ccc(CNc2ncnc3ccc(-c4ccccc4CN(C)C)cc23)c(OC)c1,> 20
18,O=C(c1csnn1)N1CCC2(CCN(Cc3cc(C(F)(F)F)cc(C(F)(F)F)c3)CC2)CC1,> 20
19,O=C(c1cnccn1)N1CCC2(CC1)CCN(c1ccccc1)CC2,> 20
20,COCCNc1nc(-c2cccc(NS(C)(=O)=O)c2)nc2ccccc12,> 20

row,SMILES,Potency [µM]
1,N#Cc1ccccc1-c1cncnc1NCc1cccnc1,> 20
2,COc1cccc(Nc2ncc3ncc(=O)n(C[C@H]4CCCO4)c3n2)c1,> 20
3,COc1ccc(NC(=O)N2CCCC3(CCNCC3)C2)cc1,> 20
4,O=C(c1cnccn1)N1CCC2(CCCN(c3cccc(-c4ccccc4)c3)C2)CC1,> 20
5,CN(C)c1ncc2nc(-c3ccccc3)c(=O)n(C)c2n1,> 20
6,CCNc1ncc2nc(-c3cc(F)cc(F)c3)c(=O)n(Cc3ccc(F)cc3)c2n1,> 4
7,Cc1nc2cnc(N(C)C)nc2n(Cc2cccs2)c1=O,> 20
8,COc1ccc(C(=O)N2CCC3(CC2)CCN(c2ncccn2)CC3)cc1,> 20
9,COc1ccccc1CNc1ccnc(-c2ccoc2)n1,> 20
10,Cc1noc(C)c1C(=O)N1CCC2(CCCN(Cc3ccc(C#N)cc3)C2)CC1,> 20
11,Cc1cnc(CNc2nc(-c3c(C)noc3C)nc3ccccc23)cn1,> 20
12,CS(=O)(=O)N1CCC[C@@]2(CCN(c3ncccn3)C2)C1,> 20
13,c1cn(-c2ncnc3ccc(-c4ccoc4)cc23)cn1,> 20
14,Cc1noc(C)c1-c1cncnc1N(C)Cc1ccco1,> 20
15,COC(=O)N1CCC2(CC1)CCN(c1cccc(-c3ccccc3)c1)CC2,> 20
16,CCNc1ncc2nc(-c3ccc(OC)cc3)c(=O)n(Cc3ccc(F)cc3)c2n1,> 20
17,c1csc(CNc2ncnc3ccc(-c4ccoc4)cc23)c1,> 20
18,Cc1nc2cnc(Oc3cccc(Cl)c3)nc2n(Cc2ccc(F)cc2)c1=O,> 20
19,CN(C)c1ncc2nc(CCc3ccccc3)c(=O)n(CCc3ccccc3)c2n1,> 20
20,c1ccc2c(NCCN3CCOCC3)nc(-c3ccc4c(c3)OCO4)nc2c1,> 20
